The values that follow come from PubChem BioAssay (NCI).

The panel holds about 79,000 compounds, 15% with a hit somewhere; the sample as a whole holds those more often. Active and inactive are the calls of the source. Rule as the data show it: active = growth inhibition above about 70%; inactive = the rest.

The nature of the experiment: NCI Yeast Anticancer Drug Screen. Data for the rad50 strain (AID 155).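 Also: 0% = growth of vehicle-only cultures of the same strain.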 To be noted: S. cerevisiae rad50 strain growth inhibition; at 50.0 µM; hits give high values. As for the experimental part:
Growth inhibition of yeast strains with defined genetic alterations is measured as a screen for potential anti-cancer activity. Selected strains with alterations in DNA damage repair or cell cycle control were exposed to compounds and growth inhibition was measured relative to vehicle treated controls. The strain used in this assay is rad50
As for `CC(C)(C)c1cc(C2COC(=O)COCCOCC(=O)OCCOCCO2)cc(C(C)(C)C)c1O` (stereo not given), the growth inhibition was 12.5% (inactive). Next, `CCOc1ccc(N2C(=O)C3C4c5ccccc5C(c5ccccc54)C3C2=O)cc1` (stereo not given): 27% (inactive); `CCOC(=O)c1sc(N)nc1-c1ccccc1`: 10.7% (inactive).

For `Fc1ccccc1Nc1n[nH]c(=S)s1`, the growth inhibition was 55.9% (inactive).

`Cc1ccc(/C=N/N2C(=O)c3ccccc3C2=O)cc1`: the growth inhibition was -28.9% (inactive).

`CCN(CC)c1cc(C(C)(C)C)cc(C(C)(C)C)c1`: the growth inhibition is 0.45% (inactive). Regarding `O=CNC(Cc1ccc(O)cc1)C(=O)O` (stereo not given), the growth inhibition is 4.1% (inactive). In the case of `O=C(/C=C/C=C/c1ccccc1)c1ccc(Cl)cc1`, the growth inhibition is -12.3% (inactive). For `CCOC(=O)c1sc(N)c(C(=O)OCC)c1C`, the growth inhibition is -38.2% (inactive). With `CCCCCCCCCC(O)CCCCC` (stereo not given), the growth inhibition was -1.85% (inactive).

`OC(c1ccc(F)cc1)(c1cccs1)C1CC1` (stereo not given): the growth inhibition is -9.55% (inactive).

For the molecule `CC12CC3(C)CC(C)(C1)CC(C(Cl)C(=O)O)(C2)C3` (stereo not given), the growth inhibition is 50.7% (inactive).

For the molecule `O=[N+]([O-])c1ccc(-n2[nH]nnc2=S)cc1`, the growth inhibition was -6.7% (inactive). With `CCCCCCCCCCCCCCCCOc1ccc(C(=O)NN)cc1N`, the growth inhibition is -18.6% (inactive). `Nc1nc(N)nc(-c2ccccc2Cl)n1`: the growth inhibition is 3.65% (inactive). Consider `N#[N+]c1c(O)cc(S(=O)(=O)O)c2ccccc12`, for which the growth inhibition is -21.6% (inactive). As to `Cc1ccc(NC(=O)/C(Cc2cc(=O)oc3cc(O)ccc23)=N\NC(C)(C)C)cc1C`, the growth inhibition was -3.95% (inactive).

On to `CCn1c(C)[n+](CC)c2ccc(C(F)(F)F)cc21`, for which the growth inhibition was -6.4% (inactive). With `O=C1NC(=O)C(c2ccccc2)(C2CCC2)N1` (stereo not given), the growth inhibition was -6.95% (inactive).

`OCc1ccccc1OC1OC(CO)C(O)C(O)C1O` (stereo not given): the growth inhibition is 18.5% (inactive). As to `O=C1Nc2ccccc2/C1=N/N=C/c1cc(Cl)cc(Cl)c1O`, the growth inhibition was 32.7% (inactive). As to `C[C@]12CC[C@@H]3c4ccc(OS(N)(=O)=O)cc4CC[C@H]3[C@@H]1CCC2=O`, the growth inhibition was 2.35% (inactive). For the molecule `C=C1CC2(C)CCC(OC(=O)C3(C)OC3C)C(C)(OC(C)=O)C2CC1=C(C)C` (stereo not given), the growth inhibition was 7.7% (inactive). Take `CCn1c2[n+](c3ccccc31)CCC2`: the growth inhibition is -28.6% (inactive).

Consider `CCOC(=O)C(CNc1ccccc1)C(=O)OCC`, for which the growth inhibition is -25.4% (inactive). For `N#CCC(=O)OCCCCOC(=O)CC#N`, the growth inhibition was -8.3% (inactive). With `COc1cc2c(cc1C1COc3cc4occc4cc3C1=O)OCO2` (stereo not given), the growth inhibition is 5.15% (inactive).

Regarding `CC1=NN(c2ccccc2)C(=O)C1C(=O)c1ccccc1` (stereo not given), the growth inhibition is 22.2% (inactive). On to `COc1cc(/C=N/NC(=O)c2ccncc2)cc(OC)c1OC`, for which the growth inhibition was -14.2% (inactive). The figure for `CC(C)=CC(O)C/C(C)=C/CC/C(C)=C/CCC1(C)C(CCCO)/C(=C(/C)C=O)CCC1(C)O` (stereo not given) is 18.9% (inactive); for `COc1cc(OC)cc(C(=O)Cl)c1` it is -24.4% (inactive). Regarding `CC/C(Cl)=N\OC(=O)Nc1ccc(OC)cc1`, the growth inhibition was -5.35% (inactive). Next, `C[Si]1(C)N[Si](C)(C)N[Si](C)(C)N1`: 13.2% (inactive); `N#C/C(=C/c1c(O)ccc2ccccc12)C(N)=O`: 33.7% (inactive). Next, `O=C(Cc1cccc2ccccc12)N/N=C/c1ccc2c(c1)CCC2`: 14.9% (inactive); `C/C(O)=C/c1nc2sc(C)c(C)c2c(=O)s1`: 14.4% (inactive); `O=C=NC(c1ccccc1)(c1ccccc1)c1ccccc1`: -4.25% (inactive).

In the case of `CC(=O)Nc1ccc(/C=C/C(=O)c2ccc(Cl)cc2)cc1`, the growth inhibition is 18.2% (inactive). As for `Cc1ccc2c(/C=C/c3ccc(N(C)C)cc3)ccc(C(C)C)cc1-2`, the growth inhibition is -5.4% (inactive).

`CC/C(=C\c1cccc([N+](=O)[O-])c1)C(=O)O`: the growth inhibition is -9.65% (inactive).
